Screening data: PubChem, several laboratories
This is a sample that favours compounds with a hit; in the whole collection about 4.1% have one here.
TROY NFkB inh: inhibitors of TROY-dependent NF-kB signaling; Q293 LMP1-TROYcd NF-kB luciferase reporter, 4 h; inhibition, % at 10 µM; 360,000 compounds, 0.98% hits;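 active = compounds whose plate-normalised and pattern-corrected inhibition of the luciferase reporter signal at the single screening dose is 50% or more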
EBV LMP1 NFkB: inhibitors of Epstein-Barr LMP1-induced NF-kappaB reporter; LMP1-induced NF-kappaB luciferase reporter cells, luminescence; 350,000 compounds, 0.69% hits; AID 504558; inhibition, % at 12.5 µM; in the data active = inhibition above about 41%; inconclusive = no clear call, values can overlap the other calls
TWEAK Fn14 block: inhibitors of TWEAK-Fn14 interaction signaling. TWEAK-stimulated Fn14 reporter cells, luciferase luminescence, 8 h. inhibition, % at 10 µM. 360,000 compounds, 2% hits. AID 1159606; in the data active = inhibition above about 50%
TRPM1 prom inh: inhibitors of MITF-driven TRPM1 promoter in melanoma cells. SK-MEL-5 TRPM1 promoter luciferase, 24 h. 330,000 compounds, 0.83% hits. inhibition, % at 12.5 µM;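 active = mean inhibition across replicates of 60% or more, whatever share of single replicates reaches that level; inconclusive = some that reach 60%, reason not given; inactive = mean inhibition across replicates below 60%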
Peg3 promoter: inhibitors of Peg3 promoter; HeLa PEG-Prom luciferase reporter, luminescence, overnight; inhibition, % at 20 µM; 360,000 compounds, 1.7% hits; AID 588405;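 active = inhibition of at least 50% at 20 µM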
Shn3 inh set2: inhibitors of Schnurri-3 3'UTR reporter in osteoblasts; Clone20 osteoblast Shn3 3'UTR firefly luciferase, 24 h; inhibition, % at 12.5 µM; 360,000 compounds, 0.52% hits; AID 588674;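 active = mean inhibition of at least 75% with every replicate also reaching 75%; inconclusive = mean inhibition at least 75% but some replicate below; inactive = mean inhibition below 75%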
Large screens that a line does not name were inactive.

CCOc1ccc(C2NC(=O)NC(C)=C2C(=O)OCc2ccccc2)cc1 (stereo unspecified)	none
COc1ccc(Cn2c(SCc3ccc(C)cc3)nc3cc(OC)c(OC)cc3c2=N)cc1Cl	EBV LMP1 NFkB 90.4, TRPM1 prom inh 105.2, Peg3 promoter 98.6
CC(C)n1cc(/C=C2\NC(=O)N(c3cccc(Cl)c3)C2=O)c2ccccc21	none
COc1cccc(-c2csc3ncnc(Sc4nnnn4C)c23)c1	EBV LMP1 NFkB 75, TWEAK Fn14 block 75, TRPM1 prom inh 71, Peg3 promoter 88
CCCCCCCn1c2c(c(=N)c3c1CCC3)CCCC2	EBV LMP1 NFkB 40.9, TWEAK Fn14 block 60.6, TRPM1 prom inh 67.8
Fc1ccccc1CNc1ncnc2sccc12	none
COc1ccc(OCC(O)CNCCOc2ccccc2OC)c(C(C)(C)C)c1 (stereo unspecified)	Peg3 promoter 63
CCN(CC)C(=O)C1CCCN(c2ncnc3c2cnn3-c2cccc(C)c2)C1 (stereo unspecified)	TWEAK Fn14 block 50
CCN(C(=O)COC(=O)c1ccc2[nH]c(C)c(C)c2c1)c1c(N)n(Cc2ccccc2)c(=O)[nH]c1=O	none
Cc1ccc(C(=O)Nc2ncc3c(Cl)cccc3n2)cc1	EBV LMP1 NFkB 51, TWEAK Fn14 block 82
CCC(C)n1ncn(-c2ccc(N3CCN(c4ccc(OCC5COC(Cn6cncn6)(c6ccc(Cl)cc6Cl)O5)cc4)CC3)cc2)c1=O (stereo unspecified)	EBV LMP1 NFkB 91
COc1cc2c(cc1OC)-c1cc(Nc3ccc4c(c3)OCCO4)nc(=O)n1CC2	TROY NFkB inh 79, EBV LMP1 NFkB 51, TWEAK Fn14 block 86
COC(=O)c1ccccc1S(=O)(=O)N(Cc1ccco1)Cc1cc2cc(OC)ccc2[nH]c1=O	none
O=C(NNS(=O)(=O)c1ccc(Cl)cc1)c1cnn(-c2ccccc2)c1-n1cccc1	none
CN1C(=O)C(CC#N)(C2(CC#N)C(=O)N(C)c3ccccc32)c2ccccc21 (stereo unspecified)	none
CCN(CC)CCNC(=O)c1c(O)c2cc(OC)c(OC)cc2[nH]c1=O	EBV LMP1 NFkB 55.3
COc1ccc(/C=C/C(=O)Nc2ccccc2C(=O)O)cc1	TROY NFkB inh 54, TWEAK Fn14 block 87
O=C(Nc1nc(-c2ccccc2)cs1)C1CCCN(S(=O)(=O)c2cccc([N+](=O)[O-])c2)C1 (stereo unspecified)	none
O=C(CN1c2ccccc2Sc2ccccc21)NNC(=S)Nc1ccc(Cl)cc1Cl	TROY NFkB inh 52, Peg3 promoter 50
Cc1ccc(N(CC(O)Cn2c3ccccc3c3ccccc32)S(C)(=O)=O)cc1 (stereo unspecified)	none
CCCCCOC(=O)Cn1c(=O)c2c(nc(N3CCOCC3)n2C)n(C)c1=O	none
Cc1ccc(Nc2nc(CSc3nnnn3C)cs2)cc1	TWEAK Fn14 block 63
COc1ccc(CN([C@H](CO)CC(C)C)S(=O)(=O)N(Cc2ccccc2)[C@H](CO)CC(C)C)cc1	Peg3 promoter 83
CCc1nc(Nc2cccc(O)c2)c2oc3ccccc3c2n1	TROY NFkB inh 75.7, TWEAK Fn14 block 70.0, Peg3 promoter 57.0
Cc1cccc(NC(=O)c2cc3ccccc3oc2=O)c1	TWEAK Fn14 block 52.6
O=C(O)c1ccc(N=Nc2c(O)ccc3ncccc23)cc1	TWEAK Fn14 block 59.4
Nc1ncnc(N2CCOCC2)n1	none
CC(C)COc1cccc(C(=O)NC(=S)NCc2cccnc2)c1	none
O=C(CN1C2CCCC1CC(NC(=O)c1ccco1)C2)Nc1ccccc1C(F)(F)F (stereo unspecified)	none
COC1=CC(=O)c2nc(Cl)ccc2C1=O	TWEAK Fn14 block 94, Peg3 promoter 107, Shn3 inh set2 98 (no result: EBV LMP1 NFkB, TRPM1 prom inh)
CCc1cc2cccc(C)c2nc1SCC(=O)Nc1cc(C)on1	none
CCN1C(C)=C(C)S/C1=C1\SC(=S)N(N)C1=O	none
CC(=O)Nc1ccc(NC(=O)COC(=O)Cc2c[nH]c3ccccc23)cc1	none
O=C(COc1ccc(/C=N/NC(=O)C(=O)N2CCCCC2)cc1)Nc1ccccc1Cl	none
CCC(=O)Nc1cccc(SC)c1	TWEAK Fn14 block 99
COc1cc([N+](=O)[O-])cc(/C=N/NC(=O)C(O)(c2ccccc2)c2ccccc2)c1O	none
O=C(Nc1cccc(NC(=O)c2nccc3ccccc23)c1)c1ccco1	none
CN(C)CCOc1ccc(-c2c(-c3ccccc3)sc3ccccc23)cc1	TRPM1 prom inh 61, Peg3 promoter 100
